Bioassay records deposited in PubChem BioAssay by National Center for Advancing Translational Sciences (NCATS).
Compounds with a hit are over-represented: about 3.4% of the library has one in this group of screens.
RE007 growth inh: less growth of the S. pombe RE007 Vpr strain; S. pombe RE007 Vpr strain, BacTiter-Glo ATP luminescence, 24 h; actives 0.21% (n = 360,000); Potency, µM (doses to about 92.2 µM), actives largely listed as inhibitors; active means well fitted falling curve with a large enough effect; inconclusive means small, poorly fitted or top-dose-only effect; inactive means no such curve, though single readings can be large or run the other way; further: nearly all actives have a fitted effect of over 50% in size
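Fission yeast RE007 carrying one integrated HIV-1 vpr copy, seeded at OD 0.01 in PMG+AL medium with 23 nL pinned compound. Grown 24 h at 30 degrees; viability read by BacTiter-Glo luminescence after 5 min.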
AmpC detergent: AmpC beta-lactamase inhibition with detergent present; P00811; AmpC hydrolysis of nitrocefin, absorbance 480 nm, 0.01% Triton; Potency, µM (titrated, usually from 114 µM), usual class: inhibitors; actives 0.041% (n = 370,000); AID 485294; further: nearly all actives have a fitted effect of over 25% in size
Target sequence (P00811 whole entry, looked up): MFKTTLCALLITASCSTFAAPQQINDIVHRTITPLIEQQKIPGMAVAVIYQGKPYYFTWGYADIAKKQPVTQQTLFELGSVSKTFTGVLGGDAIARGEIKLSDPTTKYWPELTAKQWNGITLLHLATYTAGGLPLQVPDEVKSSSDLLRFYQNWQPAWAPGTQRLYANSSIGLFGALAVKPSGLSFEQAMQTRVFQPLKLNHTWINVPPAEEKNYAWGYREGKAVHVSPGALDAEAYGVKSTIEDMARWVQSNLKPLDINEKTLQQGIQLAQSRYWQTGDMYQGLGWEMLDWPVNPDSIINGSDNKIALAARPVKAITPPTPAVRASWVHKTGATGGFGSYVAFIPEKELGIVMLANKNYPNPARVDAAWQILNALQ
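20 mM phosphate pH 7.0 + 0.01% (detergent screen) or 0.0001% Triton X-100; 5.3 nM AmpC reagent; cpd preinc 15 min RT; nitrocefin (800 uM stock) to start; A480 q20 s × 4 min; Activity was normalised to no-enzyme and no-compound control wells.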
Sm TGR inh: inhibitors of Schistosoma mansoni thioredoxin glutathione reductase; Potency, µM (top dose mostly 114 µM), usual class: inhibitors; AID 485364; actives 3% (n = 360,000); purified TGR, DTNB reduction, TNB absorbance 405 nm; Q962Y6; further: nearly all actives have a fitted effect of over 60% in size
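Kinetic colorimetric format: TGR-catalysed, NADPH-driven DTNB reduction monitored via TNB absorbance. Enzyme dispensed at 20 nM; compound exposure 15 min at room temperature before reaction start.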
Giardia FBPA inh: blocks Giardia fructose-bisphosphate aldolase activity | A8B2U2 | purified Giardia FBPA | Potency, µM (doses to about 59.6 µM), usual class: inhibitors | actives 0.71% (n = 290,000); further: nearly all actives have a fitted effect of over 55% in size
Target sequence (A8B2U2 whole entry, looked up): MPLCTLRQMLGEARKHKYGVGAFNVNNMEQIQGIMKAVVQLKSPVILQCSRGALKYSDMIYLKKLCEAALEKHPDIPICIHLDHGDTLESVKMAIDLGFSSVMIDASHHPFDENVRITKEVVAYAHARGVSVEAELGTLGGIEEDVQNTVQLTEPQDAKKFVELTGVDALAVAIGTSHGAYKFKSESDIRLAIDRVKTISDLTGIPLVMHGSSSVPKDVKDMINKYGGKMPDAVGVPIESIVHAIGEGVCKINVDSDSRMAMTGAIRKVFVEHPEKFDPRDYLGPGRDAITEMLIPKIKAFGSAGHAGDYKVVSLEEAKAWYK
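40 nM FBPA preincubated 10 min at RT with compound (up to 57.5 uM final), then substrate plus GAPDH/TPI/NAD/arsenate coupling and diaphorase/resazurin added. Fluorescence read after 20 min at RT, 525/598 nm.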
AmpC no deterg: inhibitors of E. coli AmpC beta-lactamase without detergent; P00811; actives 0.52% (n = 330,000); Potency, µM (top dose mostly 57.1 µM), usual class: inhibitors; AID 485341; AmpC nitrocefin hydrolysis, absorbance 480 nm, 0.0001% Triton; further: nearly all actives have a fitted effect of over 20% in size
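20 mM phosphate pH 7.0 + 0.01% (detergent screen) or 0.0001% Triton X-100; 5.3 nM AmpC reagent; cpd preinc 15 min RT; nitrocefin (800 uM stock) to start; A480 q20 s × 4 min; Activity was normalised to no-enzyme and no-compound control wells.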
Numbers stand for hits. Unless noted, the call rests on the fitted dose curve; in most records, active means well fitted curve in the direction sought with a large enough effect; inconclusive means small, poorly fitted or top-dose-only effect, or another doubt; inactive means no such curve, though single readings can be large; an effect the other way counts as inactive or inconclusive.

What do the screens show for `CC(C)(C)C(=O)Nc1nc2ccc(S(C)(=O)=O)cc2s1`?
RE007 growth inh: inactive; AmpC detergent: inactive; Sm TGR inh: inactive; Giardia FBPA inh: inactive; AmpC no deterg: inactive

How did COc1ccc(OCCC(=O)Nc2cc(C)on2)cc1 do in these assays?
RE007 growth inh: inactive; AmpC detergent: inactive; Sm TGR inh: 40µM; Giardia FBPA inh: inactive; AmpC no deterg: inactive

Results for NC(=O)C1CCN(C2CC(=O)N(c3cccc(F)c3)C2=O)CC1 (centres undefined) ?
RE007 growth inh: 14.1µM; AmpC detergent: inconclusive; Sm TGR inh: 35.5µM; Giardia FBPA inh: inactive; AmpC no deterg: inactive

How did CCOc1ccc(CNS(=O)(=O)c2ccc3c(c2)CCCN3C(C)=O)cc1 do in these assays?
AmpC detergent: inactive; Sm TGR inh: inactive

Results for COc1ccc(CN(CCC#N)C(=S)NC(=O)c2ccccc2)cc1 ?
RE007 growth inh: inactive; AmpC detergent: inactive; Sm TGR inh: inactive; AmpC no deterg: inactive

Results for COCCNC(=O)CSC1=N/C(=C/c2ccc(Cl)c(Cl)c2)C(=O)N1c1ccccc1F ?
RE007 growth inh: inactive; AmpC detergent: inactive; Sm TGR inh: inactive; Giardia FBPA inh: inactive; AmpC no deterg: inactive

How did Cc1ccc2nc(-c3ccccc3)cn2c1 do in these assays?
RE007 growth inh: 45µM; AmpC detergent: inactive; Sm TGR inh: inactive; Giardia FBPA inh: inactive; AmpC no deterg: inactive

Results for COc1ccc(Cl)cc1NC(=O)Cn1c(=O)oc2ccccc21 ?
RE007 growth inh: inactive; AmpC detergent: inactive; Sm TGR inh: inactive; Giardia FBPA inh: inactive; AmpC no deterg: inactive

Results for Cc1cc(C)cc(N(C(=O)Cn2nnc3ccccc32)C(C(=O)NCc2ccco2)c2ccncc2)c1 (centres undefined) ?
RE007 growth inh: inactive; AmpC detergent: inactive; Sm TGR inh: 35µM; Giardia FBPA inh: inactive; AmpC no deterg: inactive

Results for COCCCNC(=O)CCc1nnc2ccc(N3CCC(C)CC3)nn12 ?
RE007 growth inh: inactive; AmpC detergent: inactive; Sm TGR inh: inactive; Giardia FBPA inh: inactive; AmpC no deterg: inactive

What do the screens show for `O=c1c(C(c2ccccc2)c2c(O)nc3n(c2=O)CCCS3)c(O)nc2n1CCCS2`?
RE007 growth inh: inactive; AmpC detergent: inactive; Sm TGR inh: 4.47µM; Giardia FBPA inh: inactive; AmpC no deterg: inactive

How did CSc1ncccc1C(=O)OCC(=O)c1ccccc1Br do in these assays?
RE007 growth inh: inactive; AmpC detergent: inactive; Sm TGR inh: inactive; Giardia FBPA inh: inactive; AmpC no deterg: inactive

Results for CN(CC(=O)Nc1ccc(F)cc1)C(=O)COc1ccccc1Cc1ccccc1 ?
RE007 growth inh: inactive; AmpC detergent: inactive; Sm TGR inh: inactive; AmpC no deterg: 35µM

Results for COc1cc(OC)cc(C(=O)NC(=S)Nc2cccnc2)c1 ?
RE007 growth inh: inactive; AmpC detergent: inactive; Sm TGR inh: inconclusive; Giardia FBPA inh: inactive; AmpC no deterg: inactive

How did Cc1noc(C)c1S(=O)(=O)N1CCC(C(=O)N2CCN(c3ccc(F)cc3)CC2)CC1 do in these assays?
RE007 growth inh: inactive; AmpC detergent: inactive; Sm TGR inh: inactive; Giardia FBPA inh: inactive; AmpC no deterg: inactive

How did CCCCc1cc(=O)oc2cc(C)c(CN3CCCC3)c(O)c12 do in these assays?
RE007 growth inh: inactive; AmpC detergent: inactive; Sm TGR inh: inactive; Giardia FBPA inh: inactive; AmpC no deterg: 16µM

Results for Cc1ccc(NC(=O)CSc2nnc(-c3ccco3)c(-c3ccco3)n2)cc1 ?
RE007 growth inh: inactive; AmpC detergent: inactive; Sm TGR inh: inconclusive; Giardia FBPA inh: inconclusive; AmpC no deterg: inactive

How did Cc1ccc(/C=C2/NC(=O)N(Cc3ccccc3F)C2=O)o1 do in these assays?
RE007 growth inh: inactive; AmpC detergent: inactive; Sm TGR inh: inconclusive; Giardia FBPA inh: inconclusive; AmpC no deterg: inactive

What do the screens show for `Cn1cc(S(=O)(=O)NCc2cccs2)c(=O)n(C)c1=O`?
RE007 growth inh: inactive; AmpC detergent: inconclusive; Sm TGR inh: inactive; Giardia FBPA inh: inactive; AmpC no deterg: inactive

What do the screens show for `COc1ccc(-n2nc3cc(C)c(N)c(Br)c3n2)cc1`?
RE007 growth inh: inactive; AmpC detergent: inactive; Sm TGR inh: 40µM; Giardia FBPA inh: 7.1µM; AmpC no deterg: inactive

How did Fc1cccc(CSc2ccc(-c3ccco3)nn2)c1 do in these assays?
RE007 growth inh: inactive; AmpC detergent: inactive; Sm TGR inh: 32µM; Giardia FBPA inh: inactive; AmpC no deterg: inactive

What do the screens show for `O=c1/c(=C\c2ccc3c(c2)OCO3)sc2n1CCCN=2`?
RE007 growth inh: inconclusive; AmpC detergent: inactive; Sm TGR inh: inactive; Giardia FBPA inh: inactive; AmpC no deterg: inactive

What do the screens show for `COC1=CC(=O)C(C(=O)c2ccccc2)=CC1=O`?
Giardia FBPA inh: 1.1µM

Results for CC(=O)Nc1ccc(-n2c(CCC(=O)O)ccc2-c2ccc(C)cc2)cc1 ?
AmpC detergent: inactive; Sm TGR inh: 14µM

What do the screens show for `CCCOc1ccc(C2(C(=O)O)CCCC2)cc1`?
RE007 growth inh: inactive; AmpC detergent: inactive; Sm TGR inh: inactive; Giardia FBPA inh: inactive; AmpC no deterg: inactive

How did OC(C#Cc1ccccn1)c1cccs1 (centres undefined) do in these assays?
RE007 growth inh: inactive; AmpC detergent: inactive; Sm TGR inh: 1.4µM; Giardia FBPA inh: inconclusive; AmpC no deterg: inactive

How did COc1ccc(N2C(=O)C3C4C=CC(CC4)C3C2=O)c([N+](=O)[O-])c1 (centres undefined) do in these assays?
RE007 growth inh: inactive; AmpC detergent: inactive; Sm TGR inh: inactive; Giardia FBPA inh: inactive; AmpC no deterg: inactive

What do the screens show for `CCOc1cc(/C=N/NC(=O)c2cc(C)n(-c3ccc(F)cc3)c2C)ccc1O`?
RE007 growth inh: inactive; AmpC detergent: inactive; Sm TGR inh: 56.2µM; Giardia FBPA inh: inactive; AmpC no deterg: inconclusive

What do the screens show for `Nc1c(C(=O)Nc2ccc3c(c2)OCCO3)nnn1Cc1cccc(Br)c1`?
RE007 growth inh: inactive; AmpC detergent: inconclusive; Sm TGR inh: inactive; AmpC no deterg: inactive

How did O=C1CC(C(=O)N2CCC(N3CCC(C(=O)NC4CC4)CC3)CC2)c2ccccc21 (centres undefined) do in these assays?
RE007 growth inh: inactive; AmpC detergent: inactive; Sm TGR inh: 39.8µM; Giardia FBPA inh: inactive; AmpC no deterg: inactive

What do the screens show for `COc1cc(NC(=O)C2CCC(CNc3c(N4CCCCC4)c(=O)c3=O)CC2)cc(OC)c1` (centres undefined)?
RE007 growth inh: inactive; AmpC detergent: inconclusive; Sm TGR inh: inactive; Giardia FBPA inh: inactive; AmpC no deterg: 50.1µM

How did CCOC(=O)C1CCN(C2=NC(=O)/C(=C/c3ccc(Cl)cc3)S2)CC1 do in these assays?
RE007 growth inh: inactive; AmpC detergent: inactive; Sm TGR inh: inactive; Giardia FBPA inh: inactive; AmpC no deterg: inactive

What do the screens show for `CC(C)CCn1c(SCC(=O)Nc2ccccc2C(F)(F)F)nc2nccnc2c1=O`?
RE007 growth inh: inactive; AmpC detergent: inactive; Sm TGR inh: 22.4µM; AmpC no deterg: inactive
